High-throughput results deposited in PubChem by several laboratories.
Sampled rows, rich in hits. Any-hit rate of the full collection: about 3.6%.
BoNT A protease = blocks Botulinum neurotoxin A light chain protease; inhibition, % at 10 µM; multiplex microsphere protease substrate cleavage, flow cytometry; actives 0.17% (n = 360,000); note: plate controls were buffer without enzyme for full effect and enzyme alone for no effect
BoNT-F LC inh = blocks Botulinum neurotoxin F light chain protease; actives 0.22% (n = 360,000); inhibition, % at 10 µM; Multiplex microsphere protease cleavage assay, flow cytometry; in the data active = inhibition above about 35%, passing the limit was not always enough; inconclusive = no clear call, values can overlap the other calls; note: plate controls were buffer without enzyme for full effect and enzyme alone for no effect
Autofluor counter = flagged as autofluorescent in microsphere protease counterscreen; compound autofluorescence counterscreen, microsphere flow cytometry; active compounds read high; fluorescence intensity (no concentration beside the values); actives 3.1% (n = 360,000); in the data active = fluorescence intensity above about 16000; inconclusive = no clear call, values can overlap the other calls
Anthrax LF prot = blocks Bacillus anthracis lethal factor protease. P15917. multiplex microsphere protease cleavage assay, LF. inhibition, % at 10 µM. actives 0.12% (n = 360,000). AID 588501; note: plate controls were buffer without enzyme for full effect and enzyme alone for no effect
MazEF act = increases E. coli MazEF RNase cleavage of RNA. actives 0.32% (n = 350,000). FAM/BHQ RNA-DNA oligo cleavage fluorescence, 5 h. activation, % at 20 µM; in the data active = activation above about 50%
Target sequence (P0AE70 whole entry, looked up): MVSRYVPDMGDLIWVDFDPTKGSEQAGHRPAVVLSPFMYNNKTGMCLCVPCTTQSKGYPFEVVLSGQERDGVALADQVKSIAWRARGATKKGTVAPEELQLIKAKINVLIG
An asterisk follows results filed as active; ? = inconclusive; . = no result given. Cut-off read from the data, not from the text of the source, unless noted: active = inhibition above about 30%; inconclusive = no clear call, values can overlap the other calls; inactive = below that.

SMILES	BoNT A protease	BoNT-F LC inh	Autofluor counter	Anthrax LF prot	MazEF act
O=C(NCC(c1ccco1)N1CCCC1)c1cc2ccccc2s1 (stereo not given)	-4	29	16777*	6	-5
O=C(Nc1ccc(Cl)cc1)N1CCC(c2nc(-c3cccs3)no2)CC1	?	-2	24323*	-3	-2
CCC(C)COC(=O)C(C#N)c1nc2ccccc2nc1N1CCCCC1 (stereo not given)	?	6	21493*	15	-31
CCCCCCCCNC(=O)/C(C#N)=C/c1ccccc1[N+](=O)[O-]	0	2	1924	-1	122*
Cc1ccc(SCC2=NN(c3nc(C)cc(C)n3)C(=O)C2)cc1	0	-4	3119	-4	-5
CCNC(=O)C(C)Oc1ccc(Cl)cc1Cl (stereo not given)	0	-1	3857	3	-2
COc1cccc(-n2c(SCC(=O)Nc3nc4ccccc4s3)nc3ccccc3c2=O)c1	.	.	.	.	-66
CCOCCCNC(=O)c1cc2sc(Cl)cc2n1CC	?	-15	18115*	-10	-9
COc1cc(C(=O)NCCC(=O)NCCCN2CCCCC2)cc(OC)c1OC	-7	-6	25617*	-6	5
O=C(NC(Sc1ccc(Cl)cc1)C(=O)O)c1ccccc1 (stereo not given)	0	-3	2876	-11	-1
COc1cccc(/C=N/n2cnc3ccccc32)c1OC	9	8	16900*	-15	1
CCS(=O)(=O)N1CCCC(c2nc(-c3cccc(OC)c3)no2)C1 (stereo not given)	-1	0	23563*	-2	-2
CCCN(CCC)C(=O)CC(c1ccc(F)cc1)c1ccco1 (stereo not given)	1	3	3271	-4	5
O=C(Nc1ccccc1-c1ccccc1)C1CCCN(c2ncccn2)C1 (stereo not given)	0	-2	16368*	-2	-11
Cc1cc(C)nc(N2N=C(C(C)(C)C)CC2=O)n1	?	-2	23425*	2	2
COc1ccc(CN2CC34C=CC(O3)C(C(=O)O)C4C2=O)cc1 (stereo not given)	-1	-7	6173	-9	12
CN1CCc2c(sc3c2c(=O)n(-c2ccc(Cl)cc2)c2nncn32)C1	-1	1	10478	10	10
Cc1cc2occ(CC(=O)N(CCC(C)C)c3c(N)n(Cc4ccccc4)c(=O)[nH]c3=O)c2cc1C	0	?	5177	5	-25
COc1cccc(-c2ccc3nccn3c2)c1	2	-1	3988	5	.
O=C(CCNS(=O)(=O)c1ccc(OC(F)(F)F)cc1)N1CCN(S(=O)(=O)c2cccc(F)c2)CC1	.	.	.	.	5
CCOC(=O)c1cccc(S(=O)(=O)N(CCO)Cc2cc3cc(OC)c(OC)cc3[nH]c2=O)c1	-1	-1	24123*	3	4
CSCCC(NC(=O)c1ccco1)C(=O)Nc1ccc(C)c(S(=O)(=O)N2CCOCC2)c1 (stereo not given)	?	?	8196	?	5
COc1cccc(C2=CC(c3ccc(N(C)C)cc3)n3nnnc3N2)c1 (stereo not given)	2	5	16376*	-2	182*
CCOC(=O)N1CCN(S(=O)(=O)c2ccc(OC)c(OC)c2)CC1	-3	-7	25529*	-1	6
CN(C)c1ccc(P(=O)(OCc2ccccc2)C(O)c2ccncc2)cc1 (stereo not given)	.	.	.	.	7
SMILES	BoNT A protease	BoNT-F LC inh	Autofluor counter	Anthrax LF prot	MazEF act
Cc1nc2c(C(=O)N3CCC4(CC3)OCCO4)cnn2c(C)c1Cc1cccc(Cl)c1	0	-4	3969	-2	1
COc1ccc(-c2nnc(SCC(=O)Nc3ccc(C)cc3)n2C)cc1	0	-2	8101	0	3
CC(C)C1C(c2ccccc2)N(C)C(c2ccccc2)CC1(O)c1ccccc1 (stereo not given)	2	1	21931*	0	5
CCOc1ccc(NC(=O)C2CC=CCC2C(=O)O)cc1 (stereo not given)	0	0	22332*	0	-1
CCCCOC(=O)C1=C(C)Nc2ncnn2C1c1cc(OC)c(OC)cc1OC (stereo not given)	0	-1	23316*	-1	0
Cc1ccc(-c2nn(-c3ccc(F)cc3)cc2C(=O)N2CCN(C3CCS(=O)(=O)C3)CC2)cc1 (stereo not given)	2	2	8290	-9	1
O=C(CCC(=O)Nc1ccccc1)NNC(=O)c1cccs1	3	4	21744*	-5	5
CC1(C)Cc2ccccc2-c2nnc(-c3ccc4ccccc4n3)n21	0	-6	2547	-2	6
Cc1cc(C)c2c(=O)n3c(nc2c1)C(CC(C)C)NC(=O)c1cccnc1-3 (stereo not given)	-1	-7	4051	-7	-3
